One may read the inhibition as the relative decrease from the control value, in per cent.

The campaign covered roughly 96,000 compounds. About 80 (0.08%) were called active. Not all results are given here. Results with a measured potency or affinity are listed apart. Unmarked numbers belong to inactive results. The rule behind the calls is not given here.

The target of this assay is Alkaline phosphatase, placental type (Homo sapiens) (UniProt P05187). The assay is described as follows: PLAP enzyme inhibitors, biochemical, luminescence, HTS (AID 690). The following applies: purified PLAP, luminescent substrate; at 20 µM; hits give high values.
Chain of Alkaline phosphatase, placental type (Homo sapiens) (P05187 whole entry, looked up): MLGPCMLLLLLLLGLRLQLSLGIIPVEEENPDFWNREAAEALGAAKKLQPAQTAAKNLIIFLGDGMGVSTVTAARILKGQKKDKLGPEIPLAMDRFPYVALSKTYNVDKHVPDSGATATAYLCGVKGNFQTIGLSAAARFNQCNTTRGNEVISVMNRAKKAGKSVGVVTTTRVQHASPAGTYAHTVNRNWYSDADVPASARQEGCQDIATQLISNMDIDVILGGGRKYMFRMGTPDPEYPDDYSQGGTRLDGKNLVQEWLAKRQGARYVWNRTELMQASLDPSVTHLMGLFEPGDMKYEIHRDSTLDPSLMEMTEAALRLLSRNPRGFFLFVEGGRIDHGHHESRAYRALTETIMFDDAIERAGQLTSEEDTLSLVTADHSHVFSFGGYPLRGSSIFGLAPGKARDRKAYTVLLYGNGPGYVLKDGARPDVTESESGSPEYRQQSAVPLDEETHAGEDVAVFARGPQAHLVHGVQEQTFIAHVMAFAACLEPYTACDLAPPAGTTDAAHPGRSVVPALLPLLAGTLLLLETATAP
On to `CN(C)c1ccc(/C=C/c2cc[n+]([O-])cc2)cc1`, for which the inhibition was 5.5%.

As for `C[n+]1ccc(/C=C/c2ccc(Br)cc2)cc1`, the inhibition was 33.9%.

Regarding `CN(C)c1nc(C(=O)NN)nc(N(C)C)n1`, the inhibition is 21.7%.

Consider `CC1=C(/C=C/C(=O)O)C(C)(C)CCC1`, for which the inhibition was -32.1%.

Take `O=C(COC(=O)c1ccc(Cl)c(S(=O)(=O)N2CCCC2)c1)NC1CCCC1`: the inhibition is -44.5%.

Regarding `N#C/C(=C\c1ccc[nH]1)S(=O)(=O)c1ccccc1`, the inhibition was -3.2%.

Turning to `CCn1cc(/C=C(/C#N)S(=O)(=O)c2ccccc2)cn1`, the inhibition was -12.8%.

For `Cc1ccc(S(=O)(=O)N[C@@H](CC(C)C)C(=O)NCc2ccco2)cc1`, the inhibition is 18.5%.

In the case of `CC1(C)OC(=O)C(=CNc2ccc(F)cc2)C(=O)O1`, the inhibition is 19.1%.

Consider `O=C(Nc1ccc(F)cc1)c1ccccc1CC[N+](=O)[O-]`, for which the inhibition was 8.4%.

As to `COc1ccccc1/C=C1\SC(=S)N(Nc2nc(C)cc(C)n2)C1=O`, the inhibition is 0.7%.

With `Cc1cc(C)nc(NN2C(=O)/C(=C/c3ccccc3)SC2=S)n1`, the inhibition was 12.4%.

Take `Cc1cc(C)n2nc(SCc3cc(=O)oc4cc(C)c(C)cc34)nc2n1`: the inhibition was -31.2%.

On to `CC1(C)C(=O)Nc2ccccc2N1C(=O)COC(=O)CCSc1ccccc1`, for which the inhibition is 6.2%.

As for `COc1ccccc1-n1cnc(N)c1C(=O)c1ccccc1`, the inhibition was 4.4%.

For `Cc1ccc(N2CCN(C(=O)c3ccccc3Br)CC2)c(C)c1`, the inhibition is -48.2%.

As for `CCOC(=O)c1c(-n2c(C)cc(C=O)c2C)sc2c1CCCC2`, the inhibition was -34.6%.

Take `CCOC(=O)c1c(N2C(=O)Nc3cc(Cl)c(Cl)cc3N2O)sc2c1CCCCC2`: the inhibition is -30.1%.

For the compound `CCOC(=O)Nc1sc(C)nc1-c1ccccc1`, the inhibition is 5.8%.

As to `COC(=O)C1=C(C)N=C2SC(C)C(=O)N2C1c1cccc(F)c1` (centres undefined), the inhibition is -3.9%.

Consider `CCOc1ccc(OCC)c(NS(=O)(=O)c2cccc3nsnc23)c1`, for which the inhibition was -1.4%.

With `Cn1c(C(=O)NCCN2CCOCC2)cc2sccc21`, the inhibition is 11.3%.

For `COC(=O)c1ccc(/C=C/C(=O)c2ccc(OC)c(OC)c2)cc1`, the inhibition was 5.6%.

For `COC(=O)c1ccc(/C=C/C(=O)c2ccc(OC)cc2)cc1`, the inhibition is 15.1%.

Turning to `COC(=O)c1ccc2c(c1)C(C)(C)C(/C=C/c1ccc(OC)c(OC)c1OC)=[N+]2C`, the inhibition was -29.3%.

On to `COC(=O)c1ccc2nc(C)c(C)nc2c1`, for which the inhibition was 8.5%.

For `O=C(CCCCCN1C(=O)c2ccccc2C1=O)Nc1ccc(S(=O)(=O)N2CCCCC2)cc1`, the inhibition was 8.2%.

In the case of `c1ccc(Cc2nn3c(Cn4nnc5ccccc54)nnc3s2)cc1`, the inhibition was 15.9%.

Consider `COc1ccc(CCNC(=O)C2CC(=O)N(C3CCCC3)C2)cc1OC` (centres undefined), for which the inhibition was -44.7%.

For `Cc1cc(=O)n2c(ccc3ccccc32)c1C#N`, the inhibition was 8.7%.

As for `CCC(C)(C)NC(=O)C(c1cccs1)N(CC1CCCO1)C(=O)Cn1nnc2ccccc21` (centres undefined), the inhibition was -0.8%.

As for `Cc1cc(C)cc(NC(=O)CSc2nnc(-c3ccccc3)n2N)c1`, the inhibition is -9.3%.

As for `Nc1c(-c2ccc(Cl)cc2)cnn1-c1cccc([N+](=O)[O-])c1`, the inhibition was 2.9%.

Consider `COc1ccc(C(=O)O/N=C(\C)c2ccccc2)cc1`, for which the inhibition is 2.4%.

As to `c1ccc(Nc2cc(Nc3ccccc3)[nH]n2)cc1`, the inhibition is 11.7%.

`c1ccc(Nc2ccccn2)cc1`: the inhibition was 4.3%.

With `Cc1cc(-c2ccccc2)n2nc(C)c(C#N)c2n1`, the inhibition was -0.5%.

As for `C=CCOC(=O)C1=C(C)NC(=O)NC1/C=C/c1ccccc1` (centres undefined), the inhibition is 16.7%.

With `O=C(Cn1ccc2ccccc2c1=O)NCCC(=O)NC1CCN(Cc2ccccc2)CC1`, the inhibition is -48.7%.

Take `O=C(N1CCOCC1)N1CCC(n2nnc3cc(F)ccc32)CC1`: the inhibition was -19.8%.

On to `O=C(NCc1ccccc1)c1ccc(-c2ccc(F)cc2)o1`, for which the inhibition is 3.6%.

Turning to `COc1ccc(-c2nc(-c3ccc(Br)o3)no2)cc1OC`, the inhibition was -40.2%.

Turning to `COc1ccc(-c2noc(-c3ccc(Br)o3)n2)cc1OC`, the inhibition was 29%.

Take `Cc1ccc(CNC(=O)c2ccc(C#CC(C)(C)O)s2)cc1`: the inhibition is 20.2%.

As for `O=C(CNS(=O)(=O)/C=C/c1ccccc1)OCC(=O)N1CCC(Cc2ccccc2)CC1`, the inhibition is -18.3%.

For the compound `c1ccc(-n2ncc3c2ncn2nnnc32)cc1`, the inhibition was -8.9%.

As to `Cc1nc2c3cnn(-c4ccccc4)c3ncn2n1`, the inhibition was 41.1%.

With `CC(C)C1N=C2c3ccccc3N=C(SCC(=O)NCCc3ccc(S(N)(=O)=O)cc3)N2C1=O` (centres undefined), the inhibition was -3.1%.

In the case of `CC(C)C1N=C2c3ccccc3N=C(SCC#N)N2C1=O` (centres undefined), the inhibition is -3.7%.

On to `CCn1c(CSc2nc3ccccc3s2)nnc1SCC(=O)c1ccc(Cl)cc1`, for which the inhibition was -26.1%.

Take `COc1ccc(-n2nnnc2SCC(N)=O)cc1`: the inhibition was 20.8%.

As to `C=CCn1c(SCC(=O)c2ccc(OC)cc2)nnc1-c1cc2cccc(OC)c2o1`, the inhibition was 21.9%.

In the case of `CCn1c(CSc2nc3ccccc3s2)nnc1SCC(=O)c1ccc(O)cc1O`, the inhibition was -26.1%.

Consider `CCOC(=O)CNC(=O)CSc1nnc(-c2ccccc2OC)n1CC`, for which the inhibition was -10.2%.

In the case of `CCn1c(SCC(=O)C(C)(C)C)nnc1-c1ccccc1OC`, the inhibition is 5.6%.

On to `COc1ccc(-n2nnnc2SCC(=O)c2cccc(OC)c2)cc1`, for which the inhibition was 8.8%.

As to `C=CCn1c(SCC(=O)Nc2ccc3c(c2)OCO3)nnc1-c1ccccc1OC`, the inhibition was -54.3%.

`COc1ccc(CNc2n[nH]c(NCc3ccc(OC)c(OC)c3)n2)cc1OC`: the inhibition was -86.4%.

Turning to `O=C(CC1(O)C(=O)Nc2ccccc21)c1cccnc1` (centres undefined), the inhibition is 26.9%.

`COc1cc2c(cc1NC(=O)CSc1nnnn1-c1ccccc1)oc1ccccc12`: the inhibition was 21.8%.

As to `CCc1ccc(C(=O)COC(=O)C(Cc2ccccc2)NC(=O)c2ccc(Cl)cc2)cc1` (centres undefined), the inhibition was -8.9%.

Regarding `CCc1ccc2nc3c(c(C(=O)O)c2c1)CCC3`, the inhibition is 7.8%.

As for `Cc1ccc(S(=O)(=O)N2CCC(=O)N2)cc1`, the inhibition is -17.1%.

For `CCCc1nc(NCc2ccccn2)c2nnn(Cc3ccccc3F)c2n1`, the inhibition is -1.1%.

Turning to `COc1ccc(NC(=O)Cc2cccs2)c(OC)c1`, the inhibition is 9.5%.

As for `O=C(Cc1n[nH]c(=O)[nH]c1=O)N/N=C/c1ccccc1`, the inhibition is -5.4%.

Consider `CCn1c(SCC(=O)c2ccc(O)c(O)c2)nnc1-c1ccc(C)cc1`, for which the inhibition is -7.9%.

`CCn1c(SCC(=O)O)nnc1-c1ccccc1`: the inhibition was -9.1%.

In the case of `Cc1ccccc1CSc1nccn1-c1ccccc1`, the inhibition is 19%.

Take `COc1cccc(C2=Nn3c(nnc3-c3ccccc3O)SC2)c1`: the inhibition is -37.4%.

In the case of `COc1ccc(C2=Nn3c(nnc3-c3ccco3)SC2)cc1`, the inhibition is -72.6%.

As to `COc1ccc(-c2nnc3n2N=C(c2cccc(Br)c2)CS3)cc1OC`, the inhibition is 7.3%.

For the compound `COc1ccc(C2=Nn3c(nnc3-c3ccco3)SC2)cc1OC`, the inhibition was 14.5%.

With `CCOC(=O)CC1C(=O)NCCN1C(=O)c1cccc(C(F)(F)F)c1` (centres undefined), the inhibition was 4.8%.

Turning to `COc1ccc(S(=O)(=O)NCC(=O)N(CC(=O)NCC2CCCO2)c2cc(C)ccc2C)cc1` (centres undefined), the inhibition is -64.9%.

For `Cc1cc2nc(C3CCN(Cc4nnnn4Cc4ccccc4)CC3)[nH]c2cc1C`, the inhibition is -140%.

For `Cc1ccc(Cn2nnnc2CN2CCC(c3nc4ccc(Cl)cc4[nH]3)CC2)cc1`, the inhibition is -87.9%.

On to `COCCCNC(=O)CCn1c(=O)c2ccccc2n(CC(=O)Nc2cc(Cl)ccc2C)c1=O`, for which the inhibition was 7.1%.

Turning to `Cc1c(O)ccc(C(=O)COc2ccccc2F)c1O`, the inhibition was 8.2%.

Consider `C=CCNc1ncnc2ccccc12`, for which the inhibition is 7.5%.

Turning to `Cc1ccc(N2Cc3ccccc3OC(C)C2=O)cc1` (centres undefined), the inhibition is -23.8%.

Turning to `Cc1cn2c(-c3cccnc3)nnc2s1`, the inhibition was 3.7%.

As for `CCCn1c(=O)[nH]c(=O)c2c1nc(-c1ccc(OC(F)F)cc1)n2CCN1CCOCC1`, the inhibition is 12.5%.

Regarding `COCc1[nH]nc2c1C(c1ccc(OC)cc1)C(C#N)=C(N)O2` (centres undefined), the inhibition was 6.1%.

For `COCc1[nH]nc2c1C(c1ccc(OC)c(OC)c1)C(C#N)=C(N)O2` (centres undefined), the inhibition is -0.8%.

For the compound `CCCc1[nH]nc2c1C(c1cccc(OC)c1)C(C#N)=C(N)O2` (centres undefined), the inhibition was -46.3%.

Take `CCCc1[nH]nc2c1C(c1cc(OC)cc(OC)c1)C(C#N)=C(N)O2` (centres undefined): the inhibition is -45.4%.

Regarding `CC(=O)N(C)c1ccc(NC(=O)/C=C/c2ccccc2Cl)cc1`, the inhibition was 0.9%.

With `CCC1=C(OC(=O)c2ccccc2)C(C)(C)C(c2ccccc2)OC1=O` (centres undefined), the inhibition is 22.6%.

As to `CC1=C(C(N)=O)C(c2ccncc2)n2nc(-c3ccccc3Cl)nc2N1` (centres undefined), the inhibition is 8.9%.

With `CCOC(=O)c1ccc(CNC(=O)Cn2nnc(-c3ccc(C)cc3)n2)o1`, the inhibition was 1.5%.

Regarding `COC(=O)c1ccc(C)c(NC(=O)Cn2cnc3ccccc3c2=O)c1`, the inhibition was 5.9%.

Turning to `CCN=c1scc(-c2ccco2)n1/N=C/c1ccc(OC)c(O)c1`, the inhibition was -2.2%.

Turning to `CCN=c1scc(-c2ccco2)n1/N=C/c1ccc(O)cc1`, the inhibition was -11.5%.

As to `CCc1ccc(CN2CCN(S(=O)(=O)Cc3ccccc3)CC2)cc1`, the inhibition was 11.5%.

As to `CC(=O)Nc1ccc(-c2cc3ccccc3o2)cc1`, the inhibition is 0.5%.

`Cc1ccccc1C(=O)c1cccn1CC(=O)NCC1CCCO1` (centres undefined): the inhibition was -11.1%.

In the case of `COc1cccc(/C=C2\N=C3CCCCCN3C2=O)c1`, the inhibition is 2.1%.

On to `COc1ccc(/C=C2\N=C3CCCCCN3C2=O)cc1OC`, for which the inhibition is -6.1%.

Values taken from PubChem BioAssay AID690 (Sanford-Burnham Center for Chemical Genomics, 2007).
